Assay results: PubChem BioAssay AID2629 (Broad Institute, 2010)
Where “and” joins values, the source holds several entries; their conditions need not be identical. Equal values may be shown once. Screen size: about 320,000 compounds; about 1,900 (0.59%) were called active. Rule as the data show it: active = inhibition mostly above about 10% (no sharp cut-off); inactive = mostly below about 6.7%. What follows is part of a selection rich in actives, with near analogues and random picks from the rest. Where a structure was tested more than once in an assay, its records may differ in their call.

molecular target: Protein LANA1 (Human herpesvirus 8 type P (isolate GK18)) (UniProt Q9QR71); assay: blockers of LANA interaction with H2A/H2B – biochemical, FP readout, HTS, primary screen (AID 2629); settings: cell-free LANA-H2A/H2B peptide, fluorescence polarization, stronger effect = higher value, concentration not given here
Sequence (Q9QR71 whole entry, looked up): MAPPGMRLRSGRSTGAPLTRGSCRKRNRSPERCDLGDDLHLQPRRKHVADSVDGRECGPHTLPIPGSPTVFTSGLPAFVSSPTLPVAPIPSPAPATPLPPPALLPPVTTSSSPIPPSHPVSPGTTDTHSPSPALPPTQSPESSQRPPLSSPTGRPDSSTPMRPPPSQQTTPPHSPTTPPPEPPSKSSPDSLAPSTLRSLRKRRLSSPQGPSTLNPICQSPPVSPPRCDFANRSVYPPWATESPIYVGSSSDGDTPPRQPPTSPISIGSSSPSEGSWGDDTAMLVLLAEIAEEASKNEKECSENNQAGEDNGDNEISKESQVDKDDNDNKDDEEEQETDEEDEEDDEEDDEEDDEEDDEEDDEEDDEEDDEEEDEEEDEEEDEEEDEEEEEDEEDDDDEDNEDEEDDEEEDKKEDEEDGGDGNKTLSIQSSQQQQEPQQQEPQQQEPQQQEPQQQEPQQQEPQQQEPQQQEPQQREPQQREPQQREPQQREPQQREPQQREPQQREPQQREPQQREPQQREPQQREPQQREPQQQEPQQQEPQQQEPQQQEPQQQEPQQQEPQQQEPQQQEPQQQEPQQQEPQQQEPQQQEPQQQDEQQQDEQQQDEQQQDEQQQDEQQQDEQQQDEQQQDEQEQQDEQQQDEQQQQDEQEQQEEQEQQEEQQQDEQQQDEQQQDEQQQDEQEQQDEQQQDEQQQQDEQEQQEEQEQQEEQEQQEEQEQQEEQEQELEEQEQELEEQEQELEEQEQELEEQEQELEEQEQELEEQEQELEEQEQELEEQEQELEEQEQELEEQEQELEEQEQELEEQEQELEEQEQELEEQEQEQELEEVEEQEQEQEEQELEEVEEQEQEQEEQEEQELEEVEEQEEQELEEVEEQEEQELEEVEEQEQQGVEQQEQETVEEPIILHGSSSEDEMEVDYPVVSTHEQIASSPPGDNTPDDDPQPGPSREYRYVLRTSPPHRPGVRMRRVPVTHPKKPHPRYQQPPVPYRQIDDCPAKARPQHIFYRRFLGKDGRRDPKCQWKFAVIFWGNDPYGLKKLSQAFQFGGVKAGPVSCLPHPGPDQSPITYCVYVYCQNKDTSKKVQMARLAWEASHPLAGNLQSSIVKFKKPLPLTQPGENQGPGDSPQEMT

inhibition, 11.3% (active) and 1.08% (inactive):
CN(CCOc1ccc(CC2SC(=O)NC2=O)cc1)c1ccccn1 (stereo not drawn)

inhibition, inactive:
COc1ccc([N+](=O)[O-])cc1N(CC(O)CN(CC(C)C)CC(C)C)S(=O)(=O)c1ccc(C)cc1 (stereo not drawn) 1.46%
CC(=O)c1ccc(S(=O)(=O)NC2CC(=O)N(c3ccc4c(c3)OCCO4)C2)cc1 (stereo not drawn) -5.02%
COc1ccc(OC)c(NC(=O)N[C@H](Cc2ccccc2)C(=O)NN)c1 1.67%
O=C1CN(c2nc(-c3ccccc3)c3cc(Br)ccc3n2)c2ccccc2N1 -7.77%
COC(=O)C1=C(C(=O)OC)C2(OC1c1ccc(Br)cc1)C(=O)c1ccccc1C2=O (stereo not drawn) 3.44%
COC(=O)c1ccc(S(=O)(=O)N2CCC(c3nc4ccccc4o3)CC2)cc1 1.89%
CC1Cc2ccccc2N1C(=O)CSc1nnc(C2CC2)n1C (stereo not drawn) 5.57%
COc1ccc(C(=O)n2nc(C)c(Br)c2C)cc1OC 2.73%
Cn1c(SCC(=O)OC2CCCCC2)nnc1-c1ccc(S(=O)(=O)N2CCCC2)cc1 5.59%
Cc1c(C(=O)NCCN(C)C)oc2ccc(S(=O)(=O)N3CCCC3)cc12 0.441%
Cc1cc(C)c(C)c(S(=O)(=O)N[C@@H](C)C(=O)OC(C)C(=O)NC(N)=O)c1C (stereo partly drawn) 0.241%
O=C(NCC12CC3CC(C1)CC(CNC(=O)N1CCCC1)(C3)C2)N1CCCC1 -3.32%
COC(=O)CNS(=O)(=O)c1ccc(Cc2ccc(S(=O)(=O)NCC(=O)OC)cc2)cc1 5.82%
CC(C)Oc1ccc(Oc2ccc(C(F)(F)F)cn2)cc1 0.437%
COc1ccc(S(=O)(=O)Nc2cccc3c2O[C@H](CN(C)S(=O)(=O)c2ccc(OC)cc2)[C@@H](C)CN([C@H](C)CO)C3=O)cc1 -1.79%
CSCCC(NC(=O)c1ccccc1)C(=O)N1CCCCCCC1 (stereo not drawn) 3.36%
FC(F)(F)c1cnc(Oc2ccccc2-c2nnc(-c3ccc(Cl)cc3)o2)c(Cl)c1 0.331%
COc1ccc(C(=O)Nc2c(N)nc(SCC(=O)Nc3ccc(C(C)=O)cc3)[nH]c2=O)cc1 2.95%
COc1ccc(NC(=O)NNC(=O)COc2cc(C)c(Cl)c(C)c2)c(OC)c1 -5.21%
CC(O)c1ccc(OCCN(C)c2ccccn2)cc1 (stereo not drawn) 0.184%
COc1ccc(N2CCN(C(=O)CCNC(=O)c3ccc(Br)cc3)CC2)cc1 -8.47%
CC(C)(C)OC(=O)C[C@@H]1C/C=C\C[C@@H](CC(=O)N[C@H](CO)Cc2ccccc2)C(=O)NCCOC1=O -192%
O=C(c1ccc2c(c1)OCO2)N1CCN(C(=O)c2ccco2)CC1 -0.585%
CC1(C)N=C(c2ccccn2)C(C)(C)N1O 3.45%
COc1ccc(NC(=O)C2CCCN(S(=O)(=O)c3cccc4cccnc34)C2)cc1 (stereo not drawn) -2.43%
CCOC(=O)N1CCN(C(=O)Cn2cnc3ccccc3c2=O)CC1 3%
CC(C)(C)C1CCC(OC(=O)CCC(=O)Nc2ccccc2)CC1 (stereo not drawn) -3.13%
Oc1ccc(N2CCN(C(=S)NCc3ccccc3)CC2)cc1 -0.124%
Cc1cc(C=O)c(C)n1-c1ccc(NC2CCCCC2)c([N+](=O)[O-])c1 5.17%
Cc1ccc(S(=O)(=O)N(CC(O)CN2CCCCC2)c2cccc([N+](=O)[O-])c2)cc1 (stereo not drawn) 7.02%
C=CCSc1nc2c(c(=O)[nH]c(=O)n2C)n1Cc1ccccc1 -0.531%
CC1CCN(CCCn2c(SCC(=O)NC3CCCC3)nc3ccccc3c2=O)CC1 2.87%
Cc1ccc2cc(CCNC(=O)c3ccc4c(c3)OCO4)c(=O)[nH]c2c1 -1.83%
Cc1cc(N2C(=O)c3ccc(C(=O)NCc4ccccc4)cc3C2=O)no1 0.191%
CCN(CC)CCCNC(=S)N(CCO)Cc1cc2cc3c(cc2[nH]c1=O)OCO3 -0.647%
Cn1c(CCc2ccccc2)nnc1SCC(N)=O -7.18%
CSCC(NS(=O)(=O)c1ccc(C)cc1)C(=O)O (stereo not drawn) 4.08%
COc1ccc(N2CCN(Cc3ccc(Br)s3)CC2)cc1 0.937%
Cc1cccc(C2c3[nH]c4ccccc4c3CCN2C(=O)c2cc(-c3cccn3C)n[nH]2)n1 (stereo not drawn) 1.43%
CCCC(=O)OCC(=O)Nc1cc(Cl)ccc1[N+](=O)[O-] 3.99%
CCOC(=O)c1c(C)nc2c(c1C)c(=O)oc1ccccc12 1.54%
CCCc1nc2c(C)cc(-c3nc4ccccc4n3C)cc2n1Cc1ccc(-c2ccccc2C(=O)O)cc1 -5.17%
CCOC(=O)c1ccc(COC(=O)CCc2nc(-c3ccccc3)c(-c3ccccc3)o2)cc1 -6.88%
CC(=O)Nc1ccc(S(=O)(=O)Nc2ccc(N3CCCCC3)cc2)cc1 0.693%
O=C(Nc1ccccc1)/C(=C\c1ccco1)NC(=O)c1ccco1 4.48%
Cn1cc(CN2CCC(C(O)CCc3ccccc3)CC2)c(-c2ccccc2F)n1 (stereo not drawn) 1.03%
CSc1ccc(Cl)c(C(=O)OCC(=O)N2CCNC2=O)c1 2.35%
Cc1cccn2c(CN(C)C3CCCc4ccccc43)c(C(=O)N3CCOCC3)nc12 (stereo not drawn) 3.32%
CCn1cc(C(=O)NCCCN2CCCCCC2)c(=O)c2cc(S(=O)(=O)N3CCc4ccccc4C3)ccc21 1.1%
O=C(NCCN1CCOCC1)c1cc(-c2cccs2)nc2ccccc12 14%
COc1ccc(S(=O)(=O)N2CCOCC2)cc1NC(=O)CSc1nnc(NC2CC2)s1 -4.5%
CCc1ccccc1NC(=O)CN(C)C(=O)c1cc(C2CC2)nn1-c1ccccc1 -3.11%
O=C(NC1CCCCC1)C1CC(=O)N(CCc2ccccc2)C1 (stereo not drawn) -0.144%
CCN(CC(=O)NCc1cccs1)C(=O)/C=C/c1ccc(C)cc1 -0.65%
COc1ccc(OCC(=O)Nc2cc(C)c(Cl)cc2OC)c([N+](=O)[O-])c1 3%
O=C(c1ccccc1)c1cccn1CC(=O)N1CCN(c2ccc(F)cc2)CC1 5.58%
O=C(CN1CCc2ccccc2C1)Nc1cccc(S(=O)(=O)N2CCOCC2)c1 2.86%
CCn1c(=O)c2ccccc2n(CC(=O)N2CCCc3ccccc32)c1=O 0.719%
CCOC(=O)N1CCN(CCC(=O)Nc2cc(OC)ccc2OC)CC1 -0.496%
Cc1ccc2c(c1)N(CC(=O)NCCCN1CCCCC1)C(=O)c1cccnc1O2 3.43%
COc1ccc(NC(=O)C2CCC(CNc3c(N4CCCCC4)c(=O)c3=O)CC2)c(OC)c1 (stereo not drawn) 2.53%
CN(CC(=O)Nc1cccc(F)c1)C(=O)C1CC(=O)N(CCc2ccccc2)C1 (stereo not drawn) -5.92%
Cc1cccc(C)c1NC(=O)C1(N(C(=O)c2ccccn2)c2ccc(O)cc2)CCCCC1 -0.134%
O=C(O)Cc1csc(-c2cccc(Oc3ccccc3)c2)n1 -3.8% and 4.18%
O=C(COc1ccc(Cl)cc1)NCCSc1ccccc1 -4.08%
O=C(CN1CCN(c2ccccc2O)CC1)NC(=O)NCc1ccccc1 2.65%

inhibition, active:
COc1ccc(/C(C)=N/N2CCOCC2)c(O)c1 25.4%
CC(C)Cn1c(N)c(C(=O)COC(=O)C2CCCN2C(=O)c2cccs2)c(=O)n(C)c1=O (stereo not drawn) 18.2%
Cc1ccc(NC(=O)c2sc3nc(N)c(C#N)cc3c2N)cc1 14.6%
O=C(N1CCCC1)C12CC3CC(C1)CC(C(=O)N1CCCC1)(C3)C2 15.6%
Cc1cc(Nc2ccccc2)nc(N)n1 85.1%
CCN(CCCCOC(=O)c1ccc(OC)c(OC)c1)C(C)Cc1ccc(OC)cc1 (stereo not drawn) 8.66%
O=C(CCc1ccccc1)NNC(=O)COc1ccc(Cl)cc1 77.8%
NNC(=O)C1CC(O)CN1S(=O)(=O)c1ccc(Cl)cc1 (stereo not drawn) 18%
C/C(CC(=O)Nc1cccc(F)c1)=N\NC(=O)C(=O)NC1CCCCC1 15.3%
COc1ccc(S(=O)(=O)Nc2cccnc2)c(Cl)c1Cl 12.6%
Cc1ccc(NC(=O)/C(=C\c2ccccc2)NC(=O)c2ccco2)cc1 15.5%
O=C(Nc1ccccn1)C1CCN(S(=O)(=O)c2ccc3c(c2)OCCO3)CC1 35.5%
Oc1ccc2ccc3cccc[n+]3c2c1 94.4%
CCNC(=O)c1cccc(NC(=O)C2CC(=O)N(CCc3ccccc3)C2)c1 (stereo not drawn) 75.8%
Cc1ccccc1CN1C(=O)c2ccccc2Sc2ccc(C(=O)NCCCN3CCOCC3)cc21 19.6%
CN(C)C(=O)Cn1c(=O)n(S(=O)(=O)c2ccccc2)c2ccccc21 14%
